Screening results deposited in PubChem BioAssay by The Scripps Research Institute Molecular Screening Center.
HTR5A ag ctr: HTR5A agonists in luminescence cell assay, primary screen, counter-screen for OPRM1-OPRD1 heterodimer agonist project, full-deck HTS | 5-hydroxytryptamine receptor 5A (Homo sapiens), P47898 | cell-based | activation, % at 9.3 µM | 0.61% of 340,000 active; in the data active = activation mostly above about 9.5%, no sharp cut-off; inactive = mostly below about 7.6%;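 also: 0% = cells with vehicle only and 100% = reference agonist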
Target sequence (P47898 whole entry, looked up): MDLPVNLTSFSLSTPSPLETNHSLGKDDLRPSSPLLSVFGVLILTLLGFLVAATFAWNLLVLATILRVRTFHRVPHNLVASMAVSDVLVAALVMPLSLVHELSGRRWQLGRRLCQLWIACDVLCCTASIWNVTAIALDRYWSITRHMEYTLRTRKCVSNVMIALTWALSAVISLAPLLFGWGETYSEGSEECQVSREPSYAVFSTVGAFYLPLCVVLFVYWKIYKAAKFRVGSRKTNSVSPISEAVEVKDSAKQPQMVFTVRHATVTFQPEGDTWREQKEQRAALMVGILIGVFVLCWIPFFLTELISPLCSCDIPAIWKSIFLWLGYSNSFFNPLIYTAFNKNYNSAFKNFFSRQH
HTR5A inv ctr: HTR5A inverse agonists in luminescence cell assay, primary screen, counter-screen for OPRM1-OPRD1 heterodimer inverse agonist project, full-deck HTS | AID 504634, 2011 | 0.083% of 340,000 active | 5-hydroxytryptamine receptor 5A (Homo sapiens), P47898 | HTR5A cell line, inverse agonism | inhibition, % at 9.3 µM; in the data active = inhibition mostly above about 23%, no sharp cut-off; inactive = mostly below about 18%;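 also: 0% = cells with DMSO and 100% = no-cell wells with DMSO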
OPRM1-OPRD1 inv: inverse agonists of MOR-DOR heterodimerization, primary screen, cell-based, luminescence; inhibition, % at 9.3 µM; cell-based MOR-DOR heterodimer luminescence, inverse agonism; Mu-type opioid receptor (Homo sapiens) + Delta-type opioid receptor (Homo sapiens), …; 0.21% of 340,000 active; in the data active = inhibition above about 22%, passing the limit was not always enough;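 also: 0% = cells with DMSO and 100% = wells without cells with DMSO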
OPRM1-OPRD1 ag: agonists of OPRM1-OPRD1 heterodimerization, primary screen, cell-based, luminescence; AID 504326, 2011; activation, % at 9.3 µM; 0.3% of 340,000 active; cells;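 also: 0% = vehicle-treated cells and 100% = reference agonist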
MOR-DOR ag conf: agonists of MOR-DOR heterodimerization, confirmation, cell-based, luminescence; cells, luminescence complementation; activation, % at 9.3 µM; shares compounds with OPRM1-OPRD1 ag; 45% of 830 active; AID 504904, 2011;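 also: 0% = vehicle-treated cells and 100% = reference agonist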
HTR5A ag counter: HTR5A agonists in cells, counter-screen for OPRM1-OPRD1 heterodimer agonist project, cell-based, luminescence; shares compounds with OPRM1-OPRD1 ag; HTR5A agonist counterscreen; activation, % at 9.3 µM; 8% of 830 active; in the data active = activation above about 17%;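 also: 0% = vehicle-treated cells and 100% = reference agonist response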
Active calls of the source: *; i = inactive; nt = not tested or not shown. A selection: hits, their analogues and other compounds. The true share with any hit is near 1.1%. Rule as the data show it, unless noted: active = activation above about 18%; inactive = the rest.

SMILES	HTR5A ag ctr	HTR5A inv ctr	OPRM1-OPRD1 inv	OPRM1-OPRD1 ag	MOR-DOR ag conf	HTR5A ag counter
O=C(Nc1cccc(NC(=O)c2cccc([N+](=O)[O-])c2)n1)c1cccc([N+](=O)[O-])c1	-2.9	11.1	-116.2	23.5*	18.2*	3.5
CCOC(=O)NC1=NCC(C)S1 (stereo not drawn)	3.2	-11.8	9.9	-1.9	nt	nt
OCC1(CCc2ccccc2)CCN(Cc2cccn2-c2cccnc2)CC1	-12.1	3.0	i	143.5*	384.5*	1.9
COc1ccc(S(=O)(=O)NCCCn2ccnc2)cc1Cl	4.2	26.7	14.1	-2.8	nt	nt
COc1ccccc1N1CCN(C(c2cccs2)C(C)NC(=O)c2cccs2)CC1 (stereo not drawn)	-6.1	2.5	-138.0	23.4*	13.0	8.4
Cc1cccc(CC2S/C(=N/N=C/c3ccco3)N(c3ccccc3)C2=O)c1 (stereo not drawn)	13.8*	6.7	-29.1	5.3	nt	nt
CCOC(=O)N1CCN(C(=O)CCn2c(=S)[nH]c3ccccc3c2=O)CC1	-3.2	1.5	14.1	-2.7	nt	nt
Cc1ccc(-c2nnc3c(C(F)(F)F)nc4ccccc4n23)cc1	1.8	-4.6	20.1	-4.0	nt	nt
Cc1nc2c(O)c3c(c(O)c2nc1C)C1C=CC3CC1	-1.4	5.3	-107.5	22.0*	-4.3	0.0
CC(NC(=O)Cn1cnnn1)C12CC3CC(CC(C3)C1)C2 (stereo not drawn)	4.5	-12.1	5.5	-0.9	nt	nt
CCOC(=O)/C=C1/SCC(=O)N1CC(=O)NC12CC3CC(CC(C3)C1)C2	10.0*	-41.0	17.6	-3.4	nt	nt
COc1ccccc1C(C)NCC(=O)Nc1c(F)cccc1F (stereo not drawn)	-1.8	5.1	2.6	-0.5	nt	nt
CC(NCC(O)COc1ccccc1)C1COc2ccccc2O1 (stereo not drawn)	11.6*	-43.1	-21.7	4.5	nt	nt
CCOC(=O)c1c2c(n(Cc3ccccc3)c1C)C(=O)C(=O)c1ccccc1-2	8.4	-32.3	-85.2	19.5*	16.0	-0.2
OC(CNC1CCCc2ccccc21)COc1c(Cl)cccc1Cl (stereo not drawn)	-0.2	0.7	-142.2	19.7*	4.3	15.6
O=C(c1ccco1)N1C(=O)c2cccc3cccc1c23	3.3	-21.0	-4.6	1.0	nt	nt
O=C(c1sc2ccccc2c1Cl)N(Cc1ccco1)C1CCS(=O)(=O)C1 (stereo not drawn)	-0.2	-26.3	-283.3	53.2*	54.3*	-0.3
Cc1cc(C)nc(N2CCC(C(=O)O)CC2)n1	4.1	-15.5	-1.5	0.3	nt	nt
CC[C@@H](C(=O)[C@@H](C)[C@@H](O)[C@H](C)[C@@H]1O[C@@H]([C@@H](CC)C(=O)O)CC[C@@H]1C)[C@H]1O[C@]2(C=C[C@@H](O)[C@]3(CC[C@@](C)([C@H]4CC[C@](O)(CC)[C@H](C)O4)O3)O2)[C@H](C)C[C@@H]1C	39.6*	-115.3	i	104.1*	nt	nt
O=C(NCCNc1ccc([N+](=O)[O-])cc1C(F)(F)F)c1ccccc1	0.2	9.7	-3.8	0.6	nt	nt
Cc1ccccc1NC(=S)N=Nc1c(O)n(C)c2ccc(S(=O)(=O)N3CCOCC3)cc12	-0.1	0.4	-18.8	3.3	nt	nt
Cc1ccc(NC2=Nc3ccccc3CC2)cc1	-4.0	-8.1	-45.6	8.0	nt	nt
O=c1c2ccc(Cl)cc2[nH]c(=S)n1Cc1cccnc1	-7.7	18.3	-297.0	62.0*	53.6*	-0.4
Brc1ccc(NC2=Nc3ccccc3CC2)cc1	1.1	4.3	-164.7	26.3*	229.9*	6.6
COc1ccc(OC)c(N(CC(=O)Nc2cccnc2)S(=O)(=O)c2ccc(C)cc2)c1	4.8	-9.1	-367.6	65.4*	46.7*	-0.1
SMILES	HTR5A ag ctr	HTR5A inv ctr	OPRM1-OPRD1 inv	OPRM1-OPRD1 ag	MOR-DOR ag conf	HTR5A ag counter
Cc1ccc(C(=O)COC(=O)CNC(=O)Cc2ccccc2)cc1	1.8	-19.3	19.1	-3.5	nt	nt
Cc1ccc(Nc2c(-c3ccccc3O)nc3cnccn23)cc1	2.1	-5.5	-10.8	1.9	nt	nt
N#C/C(=C(/O)C(Cl)(Cl)Cl)c1nc2ccccc2[nH]1	-0.2	0.7	-108.0	21.2*	10.2	6.0
N#Cc1cccc(C(=O)N(CCc2ccccc2)Cc2cccs2)c1	-0.6	1.8	-1.1	0.2	nt	nt
Cn1cnc([N+](=O)[O-])c1S(=O)(=O)Nc1ccccc1	0.3	-1.3	17.0	-3.2	nt	nt
C/C(=N\NC(=O)CNC(=O)C(c1ccccc1)c1ccccc1)c1ccc(C(C)(C)C)cc1	-1.2	-9.6	-16.5	3.1	nt	nt
Cn1c(C(=O)NCc2ccccn2)cc2c(=O)n(C)c3ccccc3c21	13.1*	-36.3	13.4	-2.6	nt	nt
COC(=O)Cn1c2ccc(OC)cc2c2nc(C)sc21	2.4	-5.7	18.5	-3.6	nt	nt
COc1ccc(-c2csc(N(CCCN(C)C)C(=O)c3cccs3)n2)cc1	4.2	-10.9	-131.5	26.4*	42.7*	-1.3
CCN1CC(CN(C)Cc2cn(-c3cccc(C)c3)nc2-c2cccc(F)c2)CC1=O (stereo not drawn)	1.6	-4.5	-103.7	19.9*	-0.1	5.0
CN(C)CCCN(C(=O)c1ccc(S(=O)(=O)N2CCc3ccccc32)cc1)c1nc2ccc(F)cc2s1	4.9	-42.5	i	179.4*	-3.1	-7.2
O=C(COC(=O)C1CC1)Nc1c(Cl)cccc1C(F)(F)F	-1.1	2.7	10.5	-2.0	nt	nt
CN1CCN(C(c2ccc(Cl)cc2)c2cc(Cl)c3cccnc3c2O)CC1 (stereo not drawn)	3.9	-9.4	-58.7	10.5	nt	nt
Cc1ccc(N(CC(=O)NCc2ccccn2)S(=O)(=O)c2ccccc2)cc1Cl	4.5	-0.8	4.3	-0.8	nt	nt
COC(=O)c1c(NC(=O)C2COc3ccccc3O2)sc2c1CCN(C(C)=O)C2 (stereo not drawn)	0.6	-2.1	2.1	-0.4	nt	nt
COc1ccc(CN(CCC(c2ccccc2)c2ccc(OC(C)C)cc2)C(=O)CCl)cc1OC (stereo not drawn)	52.1*	-61.8	-454.3	82.1*	nt	nt
CCn1cc(C(=O)NC(=S)Nc2ccccc2Br)cn1	-3.7	9.5	-2.5	0.6	nt	nt
CCOc1ccc(S(=O)(=O)Nc2cccc(C(=O)NCC(c3ccccc3)N(C)C)c2)cc1 (stereo not drawn)	-4.5	2.3	-312.7	57.9*	51.8*	-2.8
